{"source": "PubChem BioAssay (NCATS)", "note": "Results filed as inconclusive are left out. Where a call stands in place of a potency, no number is given. Activity calls are given as the source filed them. Unless noted, the call rests on the fitted dose curve. Potency means the concentration at half of the fitted maximal effect."}
{"test_system": "not listed separately", "test": "qHTS for Inhibitors of the Functional Ribonucleoprotein Complex (vRNP) of Lymphocytic Choriomeningitis Arenaviruses (LCMV): Viability assay - alamar blue signal for LCMV Primary Screen (AID 1347085; calls by dose curve; tested in HEK293 reporter line; further: nearly all actives have a fitted effect of over 80% in size)", "conditions": "alamar blue viability counter-screen, LCMV vRNP screen cells; series mostly up to 57.5 µM"}
{"smiles": "Cc1ccc(S(=O)(=O)Nc2cc(Cl)ccc2C(=O)Nc2nc(-c3ccccc3)cs2)cc1", "Potency": "inactive"}
{"smiles": "CC(C)(C)C(O)C(Oc1ccc(Cl)cc1)n1cncn1", "note": "(stereo not drawn)", "Potency": "inactive"}
{"smiles": "C[C@@H](N)C(=O)O", "Potency": "inactive"}
{"smiles": "O=C(NO)c1ccccc1", "Potency": "inactive"}
{"smiles": "O=C(O)CCc1ccc(NCc2cccc(Oc3ccccc3)c2)cc1", "Potency": "inactive"}
{"smiles": "CN1C(=O)CC[C@H]1c1cccnc1", "Potency": "inactive"}
{"smiles": "O=C(C=Cc1cccnc1)NCCCCC1CCN(C(=O)c2ccccc2)CC1", "Potency": "38.5 nM (active)"}
{"smiles": "CCOC(CN1C(=O)[C@](CC(=O)Nc2ccc(C)cc2)(NC(=O)Nc2ccc(C)cc2)c2ccccc21)OCC", "Potency": "inactive"}
{"smiles": "CC1(C)Cc2c(-c3ccccc3)c(-c3ccc(Cl)cc3)c(CC(=O)O)n2C1", "Potency": "inactive"}
{"smiles": "C=CCn1c(=O)c2cnc(Nc3ccc(N4CCN(C)CC4)cc3)nc2n1-c1cccc(C(C)(C)O)n1", "Potency": "611 nM (active)"}
{"smiles": "CN(C)c1ccc(C2Nc3ccc4ccccc4c3C3=C2C(=O)CC(C)(C)C3)cc1Br", "note": "(stereo not drawn)", "Potency": "inactive"}
{"smiles": "NCCCC(N)(C(=O)O)C(F)F", "note": "(stereo not drawn)", "Potency": "inactive"}
{"smiles": "O=c1cc(CN2CCOCC2)occ1OCCCCCSc1ccnc2cc(C(F)(F)F)ccc12", "Potency": "273 nM (active)"}
{"smiles": "Nc1ccccc1N", "Potency": "inactive"}
{"smiles": "C=C1C(=CC=C2CCC[C@]3(C)[C@@H]([C@H](C)C=C[C@H](C)C(C)C)CC[C@@H]23)C[C@@H](O)C[C@@H]1O", "Potency": "13700 nM (active)"}
{"smiles": "Nc1ccccc1NC(=O)c1ccc(CNc2nccc(-c3cccnc3)n2)cc1", "Potency": "12200 nM (active)"}
{"smiles": "CCOC(=O)C(C)Oc1cccc2c(=O)n(CC(=O)Nc3ccc4c(c3)OCCO4)ccc12", "note": "(stereo not drawn)", "Potency": "inactive"}
{"smiles": "O=C1NS(=O)(=O)c2ccccc21", "Potency": "inactive"}
{"smiles": "CCCCCCCc1ccc(CCc2cccc(O)c2C(=O)O)cc1", "Potency": "inactive"}
{"smiles": "COc1ccc(C=Cc2cc(OC)c(OC)c(OC)c2)cc1O", "Potency": "inactive"}
{"smiles": "CCC=CC[C@H]1C(=O)CC[C@@H]1CC(=O)OC", "Potency": "inactive"}
{"smiles": "Cc1ccc(-c2ncn(-c3ccc(Nc4nccc(-c5cccc(N6CCOCC6)c5)n4)cc3)n2)cn1", "Potency": "485 nM (active)"}
{"smiles": "CCCn1c(=O)c2[nH]c(C34CC5CC3C[C@@H](C5)C4)nc2n(CCC)c1=O", "Potency": "inactive"}
{"smiles": "C#CC(C)(CC)OC(=O)c1ccccc1C(=O)O", "note": "(stereo not drawn)", "Potency": "inactive"}
{"smiles": "O=C1C(CCC(O)c2ccc(F)cc2)C(c2ccc(O)cc2)N1c1ccc(F)cc1", "note": "(stereo not drawn)", "Potency": "inactive"}
{"smiles": "COc1ccc(CC2SC(=O)NC2=O)cc1C(=O)NCc1ccc(C(F)(F)F)cc1", "note": "(stereo not drawn)", "Potency": "38500 nM (active)"}
{"smiles": "CC(C)(C)C(=O)Oc1ccc2c(c1)nc(NC(=O)c1cccc([N+](=O)[O-])c1)n2CCCO", "Potency": "inactive"}
{"smiles": "Cc1cc(SCc2sc(-c3ccc(C(F)(F)F)cc3)nc2C)ccc1OCC(=O)O", "Potency": "inactive"}
{"smiles": "COc1cc(S(N)(=O)=O)cc(C(=O)O)c1OC", "Potency": "inactive"}
{"smiles": "CCN(CC)CCNC(=O)c1ccc(NC(C)=O)cc1", "Potency": "inactive"}
{"smiles": "CN(C)C1CCN(C(=O)c2ccc(NC(=O)Nc3nc(N4CCOCC4)nc(N4CCOCC4)n3)cc2)CC1", "Potency": "61.1 nM (active)"}
{"smiles": "CS(=O)(=O)Nc1ccc([N+](=O)[O-])cc1Oc1ccccc1", "Potency": "inactive"}
{"smiles": "Clc1ccccc1CN1CCc2sccc2C1", "Potency": "inactive"}
{"smiles": "COc1ncnc(NS(=O)(=O)c2ccc(N)cc2)c1OC", "Potency": "inactive"}
{"smiles": "O=c1cc(-c2ccccc2)oc2ccccc12", "Potency": "inactive"}
{"smiles": "CC(C)C(C)(C)C(C)(C)C(C)(C)S", "Potency": "inactive"}
{"smiles": "CC(C)(c1ccc(O)cc1)c1ccc(O)cc1", "Potency": "inactive"}
{"smiles": "CCCCCCCC(=O)OCC(O)CO", "note": "(stereo not drawn)", "Potency": "inactive"}
{"smiles": "CCN1CCN(Cc2ccc(-c3cc4c(N[C@H](C)c5ccccc5)ncnc4[nH]3)cc2)CC1", "Potency": "inactive"}
{"target": "Nucleoprotein (Lymphocytic choriomeningitis virus (strain Armstrong)) (UniProt P09992)", "sequence (P09992 whole entry, looked up)": "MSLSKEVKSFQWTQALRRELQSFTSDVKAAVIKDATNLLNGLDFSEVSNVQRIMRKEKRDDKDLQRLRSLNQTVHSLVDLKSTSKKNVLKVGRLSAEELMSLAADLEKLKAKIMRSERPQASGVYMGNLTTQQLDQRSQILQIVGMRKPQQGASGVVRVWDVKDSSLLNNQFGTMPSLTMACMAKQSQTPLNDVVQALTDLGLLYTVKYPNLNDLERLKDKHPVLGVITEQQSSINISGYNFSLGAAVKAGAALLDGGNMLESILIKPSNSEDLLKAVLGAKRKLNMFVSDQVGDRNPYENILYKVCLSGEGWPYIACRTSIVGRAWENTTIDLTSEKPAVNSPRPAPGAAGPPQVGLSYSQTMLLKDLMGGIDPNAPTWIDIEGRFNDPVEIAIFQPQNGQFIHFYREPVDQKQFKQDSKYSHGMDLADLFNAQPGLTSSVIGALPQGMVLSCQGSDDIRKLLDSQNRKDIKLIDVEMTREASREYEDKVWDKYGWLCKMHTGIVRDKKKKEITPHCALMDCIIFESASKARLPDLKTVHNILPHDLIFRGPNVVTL", "test": "qHTS for Inhibitors of the Functional Ribonucleoprotein Complex (vRNP) of Lymphocytic Choriomeningitis Arenaviruses (LCMV): LCMV Primary Screen - GLuc reporter signal (AID 1347086); further: nearly all actives have a fitted effect of over 70% in size", "conditions": "LCMV minigenome vRNP cell assay, Gaussia luciferase reporter; series mostly up to 57.5 µM"}
{"smiles": "Cc1ccc(S(=O)(=O)Nc2cc(Cl)ccc2C(=O)Nc2nc(-c3ccccc3)cs2)cc1", "Potency": "inactive"}
{"smiles": "CC(C)(C)C(O)C(Oc1ccc(Cl)cc1)n1cncn1", "note": "(stereo not drawn)", "Potency": "inactive"}
{"smiles": "C[C@@H](N)C(=O)O", "Potency": "inactive"}
{"smiles": "O=C(NO)c1ccccc1", "Potency": "inactive"}
{"smiles": "O=C(O)CCc1ccc(NCc2cccc(Oc3ccccc3)c2)cc1", "Potency": "inactive"}
{"smiles": "CN1C(=O)CC[C@H]1c1cccnc1", "Potency": "inactive"}
{"smiles": "O=C(C=Cc1cccnc1)NCCCCC1CCN(C(=O)c2ccccc2)CC1", "Potency": "38.5 nM (active)"}
{"smiles": "CCOC(CN1C(=O)[C@](CC(=O)Nc2ccc(C)cc2)(NC(=O)Nc2ccc(C)cc2)c2ccccc21)OCC", "Potency": "inactive"}
{"smiles": "CC1(C)Cc2c(-c3ccccc3)c(-c3ccc(Cl)cc3)c(CC(=O)O)n2C1", "Potency": "inactive"}
{"smiles": "C=CCn1c(=O)c2cnc(Nc3ccc(N4CCN(C)CC4)cc3)nc2n1-c1cccc(C(C)(C)O)n1", "Potency": "968 nM (active)"}
{"smiles": "CN(C)c1ccc(C2Nc3ccc4ccccc4c3C3=C2C(=O)CC(C)(C)C3)cc1Br", "note": "(stereo not drawn)", "Potency": "inactive"}
{"smiles": "NCCCC(N)(C(=O)O)C(F)F", "note": "(stereo not drawn)", "Potency": "inactive"}
{"smiles": "O=c1cc(CN2CCOCC2)occ1OCCCCCSc1ccnc2cc(C(F)(F)F)ccc12", "Potency": "1220 nM (active)"}
{"smiles": "Nc1ccccc1N", "Potency": "inactive"}
{"smiles": "C=C1C(=CC=C2CCC[C@]3(C)[C@@H]([C@H](C)C=C[C@H](C)C(C)C)CC[C@@H]23)C[C@@H](O)C[C@@H]1O", "Potency": "inactive"}
{"smiles": "Nc1ccccc1NC(=O)c1ccc(CNc2nccc(-c3cccnc3)n2)cc1", "Potency": "inactive"}
{"smiles": "CCOC(=O)C(C)Oc1cccc2c(=O)n(CC(=O)Nc3ccc4c(c3)OCCO4)ccc12", "note": "(stereo not drawn)", "Potency": "inactive"}
{"smiles": "O=C1NS(=O)(=O)c2ccccc21", "Potency": "inactive"}
{"smiles": "CCCCCCCc1ccc(CCc2cccc(O)c2C(=O)O)cc1", "Potency": "inactive"}
{"smiles": "COc1ccc(C=Cc2cc(OC)c(OC)c(OC)c2)cc1O", "Potency": "inactive"}
{"smiles": "CCC=CC[C@H]1C(=O)CC[C@@H]1CC(=O)OC", "Potency": "inactive"}
{"smiles": "Cc1ccc(-c2ncn(-c3ccc(Nc4nccc(-c5cccc(N6CCOCC6)c5)n4)cc3)n2)cn1", "Potency": "inactive"}
{"smiles": "CCCn1c(=O)c2[nH]c(C34CC5CC3C[C@@H](C5)C4)nc2n(CCC)c1=O", "Potency": "inactive"}
{"smiles": "C#CC(C)(CC)OC(=O)c1ccccc1C(=O)O", "note": "(stereo not drawn)", "Potency": "inactive"}
{"smiles": "O=C1C(CCC(O)c2ccc(F)cc2)C(c2ccc(O)cc2)N1c1ccc(F)cc1", "note": "(stereo not drawn)", "Potency": "inactive"}
{"smiles": "COc1ccc(CC2SC(=O)NC2=O)cc1C(=O)NCc1ccc(C(F)(F)F)cc1", "note": "(stereo not drawn)", "Potency": "inactive"}
{"smiles": "CC(C)(C)C(=O)Oc1ccc2c(c1)nc(NC(=O)c1cccc([N+](=O)[O-])c1)n2CCCO", "Potency": "inactive"}
{"smiles": "Cc1cc(SCc2sc(-c3ccc(C(F)(F)F)cc3)nc2C)ccc1OCC(=O)O", "Potency": "inactive"}
{"smiles": "COc1cc(S(N)(=O)=O)cc(C(=O)O)c1OC", "Potency": "inactive"}
{"smiles": "CCN(CC)CCNC(=O)c1ccc(NC(C)=O)cc1", "Potency": "inactive"}
{"smiles": "CN(C)C1CCN(C(=O)c2ccc(NC(=O)Nc3nc(N4CCOCC4)nc(N4CCOCC4)n3)cc2)CC1", "Potency": "96.8 nM (active)"}
{"smiles": "CS(=O)(=O)Nc1ccc([N+](=O)[O-])cc1Oc1ccccc1", "Potency": "inactive"}
{"smiles": "Clc1ccccc1CN1CCc2sccc2C1", "Potency": "inactive"}
{"smiles": "COc1ncnc(NS(=O)(=O)c2ccc(N)cc2)c1OC", "Potency": "inactive"}
{"smiles": "O=c1cc(-c2ccccc2)oc2ccccc12", "Potency": "inactive"}
{"smiles": "CC(C)C(C)(C)C(C)(C)C(C)(C)S", "Potency": "inactive"}
{"smiles": "CC(C)(c1ccc(O)cc1)c1ccc(O)cc1", "Potency": "inactive"}
{"smiles": "CCCCCCCC(=O)OCC(O)CO", "note": "(stereo not drawn)", "Potency": "inactive"}
{"smiles": "CCN1CCN(Cc2ccc(-c3cc4c(N[C@H](C)c5ccccc5)ncnc4[nH]3)cc2)CC1", "Potency": "inactive"}
